Screening data (PubChem)
Pf growth 48h = inhibits P. falciparum growth in the first generation, 48 h. P. falciparum luciferase growth in erythrocytes, 48 h. Potency, µM (highest dose often 28.7 µM), hits mostly inhibitors. 5.9% of 310,000 active. AID 504832
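Luminescence readout; reporter = integrated firefly luciferase in P. falciparum. RBC culture at 2% hematocrit, 0.1% parasitemia final, 37 C/5% CO2; decreased signal taken as growth inhibition.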
Sm TGR block = inhibitors of Schistosoma mansoni thioredoxin glutathione reductase; purified TGR, DTNB reduction, TNB absorbance 405 nm; Potency, µM (titrated, usually from 114 µM), usual class: inhibitors; 3% of 360,000 active; AID 485364; further: nearly all actives have a fitted effect of over 60% in size
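TGR 20 nM + NADPH 100 uM (dispensed conc.), cpd preinc 15 min RT; start with NADPH (500 uM addition) then DTNB (15 mM addition). Kinetic TNB absorbance, 405 nm filter. Four-parameter Hill fit across titration.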
NS1 function inh = influenza NS1 inhibition; 0.4% of 270,000 active; Potency, µM (highest dose often 46.1 µM); AID 2326; calls by dose curve; further: actives are rising curves; nearly all actives have a fitted effect of over 50% in size
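Compounds were scored for reversing the slow growth caused by influenza A NS1 in S. cerevisiae, measured by optical density at 600 nm. Assay medium contained 2% galactose at pH 6.0; NS1-free yeast of the same strain were the positive control.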
Pf growth 96h = P. falciparum growth inhibition at 96 hours. P. falciparum luciferase reporter growth, 96 h. Potency, µM (titrated, usually from 28.7 µM), actives largely listed as inhibitors. 6.9% of 320,000 active
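Parasite growth measured via integrated firefly luciferase reporter in P. falciparum. Infected erythrocytes at 2% hematocrit, 0.05% parasitemia final were treated 96 hours at 37 C under 5% CO2, and luminescence was read.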
AMA1 RON2 block = disrupts binding of P. falciparum AMA1 to RON2. AlphaScreen AMA1-biotinylated RON2 peptide binding. Potency, µM (top dose mostly 58.2 µM), actives largely listed as inhibitors. 0.2% of 360,000 active; further: nearly all actives have a fitted effect of over 45% in size
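AMA1 (3D7) with his tag at 25 nM final met compounds first, then biotinylated RON2 peptide at 25 nM; detection used donor plus acceptor beads, 10 µg/mL apiece, read by AlphaScreen after 30 min at room temperature.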
Hits are given with their value; 0 = inactive; ? = inconclusive; - = not tested or not shown; [ ] = remark or other dose. Hits are enriched below; roughly 11% of the tested compounds scored in any of these assays. Unless noted, the call rests on the fitted dose curve; in most records, active means well fitted curve in the direction sought with a large enough effect; inconclusive means small, poorly fitted or top-dose-only effect, or another doubt; inactive means no such curve, though single readings can be large; an effect the other way counts as inactive or inconclusive.

SMILES	Pf growth 48h	Sm TGR block	NS1 function inh	Pf growth 96h	AMA1 RON2 block
c1csc(C(c2nnnn2C2CCCC2)N2CCOCC2)c1 (stereo not given)	0	0	0	0	0
O=C(NC(=S)Nc1ccccc1)c1cc([N+](=O)[O-])ccc1N1CCOCC1	0	0	0	0[5.75 µM]	0
OC[C@H]1OC(O)[C@@H](O)[C@@H](O)[C@@H]1O (stereo not given in full)	0	0	-	0	0
CCOC(=O)N1C(=O)[C@](CC)(c2ccccc2)N1C(=O)OCC	0	2.82µM	0	0	0
Cc1ccc(-c2nc(C)c(CCNC(=O)C(=O)Nc3ccc(C)c(Cl)c3)s2)cc1	-	0	-	-	-
CCCc1cc(=O)[nH]c(SCCc2ccccc2)n1	0	0	0	9.28µM	0
O=C(Nc1ccc(N2CCN(C(=O)c3ccco3)CC2)cc1)c1ccc2c(c1)OCO2	13.1µM	0	0	?	0
Cc1ccc2cc(CN(Cc3ccco3)C(=O)NCc3ccccc3)c(=O)[nH]c2c1C	0	0	0	11.7µM	0
CC(C)(C)NC(=O)CCc1nnc(Cc2c[nH]c3ccccc23)o1	0	?	0	?	0
Cc1ccsc1C(=O)N1CCCC(N2CCN(c3cccc(Cl)c3)CC2)C1 (stereo not given)	0	0	0	0	0
CN(Cc1ccccc1)S(=O)(=O)c1ccc(N2CCCC2=O)cc1	?	0	-	?	0
CN(Cc1cccc(F)c1)C(=O)Cc1ccc(S(=O)(=O)N2CCOCC2)s1	?	0	-	?	0
NC(=O)C1CCN(C(=O)c2ccc3nc(-c4ccccc4)c(-c4ccccc4)nc3c2)CC1	10µM	0	0	?	0
O=C(Nc1ccc(F)c(Cl)c1)N1CC=C(c2c[nH]c3ccccc23)CC1	-	0	-	-	-
CCOCCCNC(=O)Nc1cc(C(=O)NCc2ccc(C(C)C)cc2)ccc1N1CCCC1	-	0	-	-	-
COc1ccc(N2Cc3ccccc3C2=NC(=O)c2cncc(Br)c2)cc1	0	?	-	0	0
CCOC(=O)N1CCC(NC(=O)c2ccc3c(c2)N(C)CCS3)CC1	12µM	0	0	?	0
Cc1ccc(COc2ccc(/C=N/O)cc2)cc1	0	0	0	0	0
CCCCCn1c(=O)[nH]c2cc(C(=O)N3CCN(c4ccc(C(C)=O)cc4)CC3)ccc2c1=O	?	0	0	12µM	0
CCCS(=O)(=O)N1CCN=C1SCc1cccnc1	?	0	-	?	0
COc1ccc(C2C(C(=O)Nc3cccnc3)=C(C)Nc3nc(-c4cccs4)nn32)cc1 (stereo not given)	12µM	0	0	?	0
CC1CCN(C(=O)c2cc(-c3ccc(Br)cc3)on2)CC1	-	0	-	-	-
COc1ccc(CN2C(=O)C(CC(=O)NCCc3ccccn3)CC(C(=O)N3CCOCC3)=C2C)cc1 (stereo not given)	-	-	-	-	0
COc1ccc2nc(-c3ccccc3)cc(C(=O)OCC(=O)NC3CC3)c2c1	0	0	-	0	0
O=C(C1CCN(C2CC(=O)N(c3cccc(Cl)c3)C2=O)CC1)N1CCCC1 (stereo not given)	0	22µM	0	-	0
SMILES	Pf growth 48h	Sm TGR block	NS1 function inh	Pf growth 96h	AMA1 RON2 block
CC(=O)Nc1sc2c(c1C(c1ccccc1)N1CCOCC1)CCCC2 (stereo not given)	?	0	0	-	0
Cc1ccc(OC(=O)C(F)(F)F)c2c1NCCC2	?	32µM	0	-	0
Cn1cccc1Cc1nnc(SCC(=O)N2CCCC2)n1CCc1ccccc1	-	0	?	?	0
O=C(Cc1ccc(S(=O)(=O)N2CCOCC2)s1)N1CCN(S(=O)(=O)c2cccc(Cl)c2)CC1	12µM	0	-	?	0
CCn1cc(C(=O)NCCc2ccc(C)cc2)c(=O)c2cc(S(=O)(=O)N3CCC(C)CC3)ccc21	-	0	-	-	-
COC(=O)c1ccc(CSc2ncnc3c2nnn3-c2ccc(OC)cc2)o1	0	0	0	9.3µM	0
NC(=O)c1ccccc1NC(=O)CC12CC3CC(CC(C3)C1)C2	0	0	0	9.3µM	0
Cc1ccccc1Oc1nc(-c2ccccn2)nc2ccccc12	1.85µM	0	0	0.928µM	0
COCCOC(=O)C1=C(C)N(c2ccccc2)C(=O)NC1c1cccc([N+](=O)[O-])c1 (stereo not given)	?	0	0	0	0
Cc1cccc(OCC(=O)NC(C)C(=O)N/N=C/c2c(OCc3ccccc3)ccc3ccccc23)c1 (stereo not given)	6.6µM	0	0	-	0
O=C(NCC1CCCO1)c1ccc(S(=O)(=O)N2CCC(c3nc4ccc(Cl)cc4[nH]3)CC2)cc1 (stereo not given)	13µM	0	0	0	0
O=C(N/N=C/c1ccccc1[N+](=O)[O-])c1ccncc1	0	0	0	0.17µM	0
COc1ccc(CNC(=O)c2cccn2-c2nnc(N3CCCC3)s2)c(OC)c1	-	0	-	-	-
N#C/C(=C/c1ccc(N2CCOCC2)o1)c1nc2ccccc2[nH]1	0	?	0	0	0
COC(=O)C1=C(C)N(Cc2ccccc2)C(=O)N[C@H]1c1ccc(Br)cc1	?	0	0	?	0
CN1CCc2c(sc3c2C(=O)NC(c2cccs2)N3)C1 (stereo not given)	0	0	0	0	0
COc1ccc(-c2nc(C#N)c(NC(C)c3ccccc3)o2)cc1OC (stereo not given)	15µM	0	0	?	0
Cc1ccccc1Nc1nnc(SCC(=O)c2c(N)n(C)c(=O)n(C)c2=O)s1	5.2µM	0	-	?	0
CC(=O)Oc1ccc(Cl)cc1/C=C/c1ccc2ccccc2n1	2.6µM	0	0	?	0
COc1cc(SC)ccc1C(=O)Nc1nc2ccccc2[nH]1	?	0	0	0.17µM	0
CCOc1ccc(S(=O)(=O)N(CC(=O)Nc2cccnc2)c2ccc(F)cc2)cc1	0	0	0	5.9µM	0
C=C(C)COc1ccc(-c2[nH]ncc2Oc2ccc(OC)cc2)c(O)c1	?	0	0	?	0
COc1cc(N/C(N)=N/c2nc(C)cc(C)n2)cc(OC)c1	?	0	0	10.4µM	0
CSc1ccc(CCNC(=O)CCc2nnc3ccc(N4CCCC4)nn23)cc1	?	0	0	9.3µM	0
O=C(O)c1ccc(NC(=O)c2ccc(COc3ccccc3)o2)cc1	0	0	0	0	0
SMILES	Pf growth 48h	Sm TGR block	NS1 function inh	Pf growth 96h	AMA1 RON2 block
C=C(C)c1cccc(C(C)(C)NC(=O)Nc2nnc(C(C)C)s2)c1	0	0	0	12µM	0
COc1ccc(Nc2c3c(nc4ccccc24)CCC3)c(OC)c1	?	?	0	0	0
O=C(Nc1cccc(C(=O)NC2CC2)c1)c1ccc(Cl)c(S(=O)(=O)N2CCOCC2)c1	?	0	-	13µM	0
Cc1cc(Nc2nc3ccccc3[nH]c2=O)n(-c2ccccc2)n1	?	0	0	0[5.75 µM]	0
Cc1ccccc1NC(=O)Nc1ccc2nc(N3CCN(C)CC3)cc(C)c2c1	-	0	-	-	-
N#Cc1cccc(S(=O)(=O)N2CCN(c3ccnc4cc(Cl)ccc34)CC2)c1	13.1µM	0	0	2.33µM	0
